Sampled rows, rich in hits. Any-hit rate of the full collection: about 9%.
Luc counter: counter-screen: inhibitors of Kinase-Glo firefly luciferase; Kinase-Glo luciferase, ATP luminescence, 8 min; Potency, µM (highest dose often 38.3 µM), usual class: inhibitors; 200,000 tested, 0.28% active; further: nearly all actives have a fitted effect of over 60% in size
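Luminescence was the read-out, taken after 8-minute incubation at ambient temperature. Luciferase turned over luciferin with 10 uM ATP in imidazole pH 7.2 buffer containing KCl, MgCl2, Tween 20 and BSA.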
HPGD inh: inhibitors of human 15-hydroxyprostaglandin dehydrogenase (HPGD). purified HPGD, NADH fluorescence kinetic, PGE2 substrate. Potency, µM, actives largely listed as inhibitors. 150,000 tested, 4.3% active. AID 894; active means well fitted inhibition curve with a large enough effect, not every such curve was filed as active; inconclusive means small, poorly fitted or top-dose-only effect, or another doubt; inactive means no such curve, though single readings can be large or run the other way
Target sequence (P15428 whole entry, looked up): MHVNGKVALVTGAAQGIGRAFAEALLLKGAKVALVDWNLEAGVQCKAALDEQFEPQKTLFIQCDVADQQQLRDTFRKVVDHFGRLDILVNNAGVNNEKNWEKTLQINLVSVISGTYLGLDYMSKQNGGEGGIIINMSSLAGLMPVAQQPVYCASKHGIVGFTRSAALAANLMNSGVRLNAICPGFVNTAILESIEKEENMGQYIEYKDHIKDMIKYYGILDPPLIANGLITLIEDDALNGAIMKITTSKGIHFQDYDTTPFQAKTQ
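NADH formation kinetics: reaction with 30 uM PGE2 and 1 mM NAD+ (final), 20 nM enzyme, Tris-HCl pH 8 with Tween 20, after 15 min compound preincubation at room temperature. Fluorescence change, last versus first of five reads.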
Lamin A splicing: changes lamin A minigene splicing in HeLa cells; HeLa LMNA splicing GFP/RFP minigene ratio, 48 h; Potency, µM (doses to about 46.1 µM), hits mostly inhibitors; 200,000 tested, 0.01% active; active means well fitted inhibition curve with a large enough effect in the signal ratio, with a control signal flat, not every such curve was filed as active; inconclusive means small, poorly fitted or top-dose-only effect, or effect the other way, or a change in a side signal; the % refers to the signal ratio
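S3 HeLa stable clones carrying a lamin A-EGFP splicing minigene plus DsRed2 were seeded at 600 cells/well in Opti-MEM with 2% FBS, pin-dosed and incubated 48 h at 37°C. Acumen cytometry (488 nm) gave the GFP/RFP total-intensity ratio.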
ALDH1A1 inh: ALDH1A1 (human) enzyme inhibition; P00352; Purified ALDH1A1, NADH fluorescence, propionaldehyde substrate; 220,000 tested, 7.3% active; Potency, µM (doses to about 75.3 µM), usual class: inhibitors; active means well fitted inhibition curve with a large enough effect, not every such curve was filed as active; inconclusive means small, poorly fitted or top-dose-only effect, or another doubt; inactive means no such curve, though single readings can be large or run the other way
Target sequence (P00352 whole entry, looked up): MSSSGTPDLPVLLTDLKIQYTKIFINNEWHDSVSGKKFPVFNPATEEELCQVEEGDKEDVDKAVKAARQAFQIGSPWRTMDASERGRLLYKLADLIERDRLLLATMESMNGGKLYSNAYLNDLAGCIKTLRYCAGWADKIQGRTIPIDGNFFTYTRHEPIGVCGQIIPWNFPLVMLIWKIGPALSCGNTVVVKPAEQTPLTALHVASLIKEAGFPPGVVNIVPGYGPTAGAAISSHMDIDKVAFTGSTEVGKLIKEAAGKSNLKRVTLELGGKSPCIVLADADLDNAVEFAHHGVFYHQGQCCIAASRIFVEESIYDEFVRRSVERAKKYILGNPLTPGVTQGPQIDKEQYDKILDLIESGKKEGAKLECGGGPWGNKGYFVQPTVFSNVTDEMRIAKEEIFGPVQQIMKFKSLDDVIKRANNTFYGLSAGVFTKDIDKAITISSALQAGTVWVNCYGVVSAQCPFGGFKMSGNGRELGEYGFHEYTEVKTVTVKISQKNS
HTT cytoprotect: Huntington cell model cytoprotection by ATP luminescence; Potency, µM (titrated, usually from 56.4 µM), usual class: activators; PC12 HTT-Q103 induced, cytoprotection, ATP luminescence, 40 h; 230,000 tested, 0.14% active; further: nearly all actives have a fitted effect of over 45% in size
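Readout: ATPlite luminescence (ATP level). Model: stable PC12, inducible Htt exon1 Q103-GFP. Inducer: tebufenozide, 100 nM final. Compounds: dose series. No G418 in medium.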
HttQ103 aggreg: inhibitors of mutant huntingtin aggregate formation in PC12 cells; Potency, µM (top dose mostly 46.1 µM), actives largely listed as inhibitors; AID 1688; PC12 HttQ103-GFP aggregates, Acumen cytometry, 40 h; 220,000 tested, 1.1% active; further: nearly all actives have a fitted effect of over 60% in size
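Using laser scanning cytometry, GFP-positive aggregates were counted after lysis of PC12 cells induced with 100 nM tebufenozide to express HTT exon 1 Q103–GFP. Compounds were tested in titration.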
Each line names hits and unclear results; the compound was inactive in the other large screens. Unless noted, the call rests on the fitted dose curve; in most records, active means well fitted curve in the direction sought with a large enough effect; inconclusive means small, poorly fitted or top-dose-only effect, or another doubt; inactive means no such curve, though single readings can be large; an effect the other way counts as inactive or inconclusive.

CCOC(=O)c1ccccc1NC(=O)CSc1ncc(C(=O)OCC)c(N)n1	ALDH1A1 inh 20µM
Cn1c(SCC(=O)Nc2cccc(S(=O)(=O)N3CCOCC3)c2)nnc1-c1ccncc1	ALDH1A1 inh inconclusive (no result: HPGD inh)
O=C(O)c1cc(NCc2ccc(F)cc2)ccc1N1CCOCC1	none
Cc1ccc(CNC(=O)Cn2c(=O)cc(C(F)(F)F)c3c(C)nn(C)c32)cc1	none (no result: Luc counter, HPGD inh, ALDH1A1 inh, HTT cytoprotect, HttQ103 aggreg)
O=C(Nc1nnc(-c2ccc(F)cc2)o1)c1cc(Cl)sc1Cl	Lamin A splicing inconclusive, HttQ103 aggreg 11.2µM
Cc1ccc(CNC(=O)C(=O)NCCC2=CCCCC2)cc1	none
Cc1ccc(NS(=O)(=O)c2ccc(C(=O)N3CCN(c4ncccn4)CC3)cc2)cc1	Lamin A splicing inconclusive, HttQ103 aggreg 2.5µM (no result: HPGD inh)
CC1CCN(C(=O)C2CCN(CCCc3ccccc3)CC2)CC1	ALDH1A1 inh inconclusive
COc1ccc(CCCc2nnc(SCC(=O)Nc3cc(C)c(C)cc3Br)o2)cc1	Lamin A splicing inconclusive
Cc1nn(-c2ccccc2)c2c1C1(C(=O)N3c4c(cccc41)C(C)CC3(C)C)C(C#N)=C(N)O2 (centres undefined)	ALDH1A1 inh 0.25µM, HttQ103 aggreg inconclusive
O=C(Nc1cccc(F)c1)N1CC2(CCN(C(=O)c3ccco3)CC2)C1	ALDH1A1 inh 11µM (no result: Lamin A splicing, HttQ103 aggreg)
O=c1cc(CSc2nnnn2-c2ccccc2)nc(Nc2ccc(F)cc2)[nH]1	Lamin A splicing inconclusive, ALDH1A1 inh 7.94µM, HttQ103 aggreg inconclusive
COc1ccccc1N1CCN(C[C@@H](C(=O)NC(C)(C)C)c2ccccc2)CC1	ALDH1A1 inh 25µM (no result: Lamin A splicing, HttQ103 aggreg)
CCOc1ccc(NC(=O)Cc2c[nH]c3ccccc23)cc1	none (no result: Luc counter, HPGD inh, ALDH1A1 inh, HTT cytoprotect, HttQ103 aggreg)
CCCc1c(OCCCCc2nn[nH]n2)ccc(C(C)=O)c1O	Lamin A splicing inconclusive
CC(=O)Nc1c(O)nc(SCC(=O)Nc2ccc(C(C)=O)cc2)[nH]c1=O	ALDH1A1 inh 11µM
C=CCn1c(CNc2ccc(C)cc2)nnc1SCC(=O)N/N=C/c1ccc(O)cc1	ALDH1A1 inh 25.1µM
COC(=O)C1Cc2ccccc2CN1C(=O)CCl (centres undefined)	Lamin A splicing inconclusive, ALDH1A1 inh 0.4µM, HttQ103 aggreg inconclusive (no result: HPGD inh)
O=C1/C(=C/c2ccccn2)SC(=S)N1N1CCOCC1	ALDH1A1 inh 4.5µM (no result: Luc counter, HPGD inh, Lamin A splicing)
COc1cc([N+](=O)[O-])ccc1NC(=O)C[n+]1ccccc1	ALDH1A1 inh 14µM
COCCCN1C(=O)CS/C1=N\S(=O)(=O)c1ccccc1	none (no result: Luc counter, HPGD inh, Lamin A splicing, ALDH1A1 inh)
O=c1c2c3c(sc2ncn1/N=C/c1ccc([N+](=O)[O-])o1)CCCC3	ALDH1A1 inh 0.2µM
CCn1c(Cc2cccs2)nnc1SCC(=O)Nc1ccc(OC)c(OC)c1	Lamin A splicing inconclusive
CCC(NC(=O)Nc1ncccc1C)(C(F)(F)F)C(F)(F)F	none
CC(C(=O)O)c1ccc2c(c1)[nH]c1ccc(Cl)cc12 (centres undefined)	HTT cytoprotect 0.35µM
N#C/C(=C\c1ccc(OCc2ccc(C(=O)O)cc2)cc1)C(=O)N1CCOCC1	HPGD inh 14µM
COc1ccc(CNC(=O)COC(=O)CCC2CCCCC2)cc1	ALDH1A1 inh 5.6µM (no result: Luc counter, HPGD inh)
COc1ccc(NC(=O)CCN2C(=O)c3ccc([N+](=O)[O-])cc3C2=O)c(OC)c1	ALDH1A1 inh 20µM (no result: HTT cytoprotect)
O=C1COc2ccc(N3C(=O)C=CC3=O)cc2N1	ALDH1A1 inh 6.31µM (no result: HPGD inh, Lamin A splicing)
Cc1cc(-c2ccc(N=Nc3ccc4c(S(=O)(=O)O)cc(S(=O)(=O)O)c(N)c4c3O)c(C)c2)ccc1N=Nc1ccc2c(S(=O)(=O)O)cc(S(=O)(=O)O)c(N)c2c1O	Luc counter 10µM, HPGD inh 5µM, ALDH1A1 inh inconclusive (no result: Lamin A splicing)
COc1ccc(-c2nnc(NC(=O)c3ccc(S(=O)(=O)N4COCC4(C)C)cc3)o2)cc1	Lamin A splicing inconclusive, HttQ103 aggreg 31.6µM
O=C(NC1CCCC1)C(c1ccc(N2CCOCC2)cc1)N(Cc1ccccc1)C(=O)c1ccco1 (centres undefined)	Lamin A splicing inconclusive, ALDH1A1 inh inconclusive
CCn1c(=S)[nH]c2cc(S(=O)(=O)N3CCCCC3)ccc21	Lamin A splicing inconclusive, ALDH1A1 inh 7.08µM, HttQ103 aggreg inconclusive
O=C(C1CCN(CCCc2ccccc2)CC1)N1CCCCC1	ALDH1A1 inh 14µM
CC(NC(=O)c1cn(C(C)c2ccccc2F)nn1)c1ccncc1 (centres undefined)	none (no result: HPGD inh, Lamin A splicing)
COc1ccc(Cl)cc1S(=O)(=O)N1CCN(C(=O)c2cc(OC)c(OC)c(OC)c2)CC1	none
O=C(Cc1nc2ccccc2[nH]1)c1ccc([N+](=O)[O-])cc1	ALDH1A1 inh 18µM (no result: Luc counter, HPGD inh, Lamin A splicing)
COc1ccc(OCCC(=O)Nc2nccs2)cc1	none (no result: HPGD inh, Lamin A splicing)
O=C(/C=C/c1cccc(Cl)c1)NCCc1ccccc1	HPGD inh 8.91µM, ALDH1A1 inh inconclusive
Cc1ccc(S(=O)(=O)Nc2ccc3c(c2)CCC3)cc1C	Lamin A splicing inconclusive
COc1cc(/C=C(\NC(C)=O)C(=O)NC(C)(C)CC(C)(C)C)ccc1OC(C)=O	none
CCOC(=O)C1CCCN(C(=O)N2CCOCC2)C1 (centres undefined)	none (no result: Luc counter, HPGD inh)
CC1CCN(C(=S)Nc2ccc3nc4n(c(=O)c3c2)CCCCC4)CC1	HPGD inh 13µM, Lamin A splicing inconclusive, ALDH1A1 inh inconclusive
Cc1nc(-c2ccc(C(=O)NCCO)cc2)cs1	ALDH1A1 inh inconclusive (no result: HPGD inh)
COC(=O)c1ccc(CSc2nnc(-c3ccncc3)n2Cc2ccccc2)o1	ALDH1A1 inh 25µM (no result: Luc counter, HPGD inh)
O=C(NCCC1=CCCCC1)C(=O)NCC1OCCCN1S(=O)(=O)c1ccc(F)cc1 (centres undefined)	ALDH1A1 inh 22µM (no result: HPGD inh)
COc1cccc(-c2nc(CS(=O)(=O)CC(=O)NCCCOC(C)C)c(C)o2)c1	none
c1ccc2c(c1)OCC(c1nnc3sc(-c4ccc5c(c4)OCO5)nn13)O2 (centres undefined)	HPGD inh inconclusive, Lamin A splicing inconclusive, ALDH1A1 inh inconclusive
COc1ccc(S(=O)(=O)Nc2nc(C(F)(F)F)cs2)cc1	none
CN(C)S(=O)(=O)c1cccc(NC(=S)N/N=C/c2ccc(O)c(O)c2O)c1	none (no result: Luc counter, HPGD inh, Lamin A splicing, ALDH1A1 inh)
Cc1ccccc1-n1cnnc1SCC(=O)Nc1cccnc1Cl	ALDH1A1 inh inconclusive (no result: HPGD inh, Lamin A splicing)
O=c1[nH]ncn1-c1cccc(C(F)(F)F)c1	HttQ103 aggreg inconclusive
C=CCNC(=S)Nc1nc2c(cc1C(=O)OCC)COC(C)(C)C2	none (no result: Luc counter, HPGD inh, Lamin A splicing, ALDH1A1 inh)
COc1cc2c3nnc(-c4ccccc4)c-3cn(Cc3ccc(F)cc3)c2cc1OC	ALDH1A1 inh inconclusive (no result: HPGD inh, Lamin A splicing)
COc1ccc(N2C(=O)CC(NNC(=O)c3ccco3)C2=O)cc1 (centres undefined)	Lamin A splicing inconclusive (no result: HPGD inh)

Assay outcomes: PubChem BioAssay, National Center for Advancing Translational Sciences (NCATS)
